Values joined by “and” are separate entries in the source; they are usually repeats but may differ in a detail not shown here. Identical values can stand only once. About 2,000 (36%) of roughly 5,500 compounds were called active. Not shown: some 18% with an inconclusive outcome. Rule as the data show it: active = normalized growth mostly below about 0.91 (no sharp cut-off); inconclusive = no clear call, values can overlap the other calls; inactive = mostly above about 0.92. The list shows a part of the results.
Assay: chemical genetic growth profiling, strain panel (AID 1159580);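 also: tested at 20 µM; growth read once vehicle control cultures reached saturation at 30 °C; 1 = growth at the plate median or of vehicle wells; lower values mean less growth of the strain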
Conditions: S. cerevisiae deletion strains, growth OD

Measured: normalized growth

Cc1c(N(C)CS(=O)(=O)O)c(=O)n(-c2ccccc2)n1C
inactive: locus YAL021C, strain ccr4, hits give low values 1.01 | locus YAL026C, strain drs2, hits give low values 1.01 | locus YAL030W, strain snc1, hits give low values 1.01 | locus YBL061C, strain skt5, hits give low values 1.01 | locus YBR009C, strain hhf1, hits give low values 1 | locus YBR021W, strain FUR4, hits give low values 0.991 | locus YBR023C, strain chs3, hits give low values 1.01 | locus YBR171W, strain sec66, hits give low values 1.02 | locus YBR229C, strain ROT2, hits give low values 0.989 | locus YBR231C, strain swc5, hits give low values 1.02 | locus YBR279W, strain paf1, hits give low values 1.04 | locus YCL011C, strain gbp2, hits give low values 1.01 | locus YCL016C, strain dcc1, hits give low values 1.01 | locus YCL029C, strain bik1, hits give low values 0.992 | locus YCL061C, strain MRC1, hits give low values 1.01 | locus YCL069W, strain vba3, hits give low values 1.01 | locus YCR088W, strain abp1, hits give low values 1.01 | locus YDL005C, strain med2, hits give low values 1.01 | locus YDL035C, strain GPR1, hits give low values 1 | locus YDL040C, strain nat1, hits give low values 1.01 | locus YDL074C, strain BRE1, hits give low values 1.06 | locus YDL101C, strain DUN1, hits give low values 1 | locus YDL134C, strain PPH21, hits give low values 0.979 | locus YDL185W, strain tfp1, hits give low values 0.992 | locus YDL192W, strain arf1, hits give low values 0.982 | locus YDR001C, strain nth1, hits give low values 1.01 | locus YDR069C, strain doa4, hits give low values 1.01 | locus YDR101C, strain arx1, hits give low values 1.03 | locus YDR137W, strain rgp1, hits give low values 1.01 | locus YDR159W, strain sac3, hits give low values 1 | locus YDR162C, strain NBP2, hits give low values 0.987 | locus YDR195W, strain ref2 1.01 | locus YDR297W, strain sur2, hits give low values 1.01 | locus YDR318W, strain mcm21, hits give low values 0.976 | locus YDR334W, strain swr1, hits give low values 1.01 | locus YDR335W, strain msn5, hits give low values 1.01 | locus YDR388W, hits give low values 0.982 | locus YDR392W, strain spt3, hits give low values 1.01 | locus YDR502C, strain sam2, hits give low values 1 | locus YEL003W, strain gim4, hits give low values 1.01 | locus YEL037C, strain rad23, hits give low values 1.01 | locus YEL061C, strain CIN8 (second series), hits give low values 1.02 | locus YEL061C, strain CIN8, hits give low values 0.999 | locus YER015W, strain faa2, hits give low values 1.01 | locus YER016W, strain bim1, hits give low values 1.01 | locus YER110C, hits give low values 0.994 | locus YER111C, strain swi4, hits give low values 1.01 | locus YER155C, strain BEM2 (second series), hits give low values 1.02 | locus YER155C, strain BEM2, hits give low values 0.992 | locus YER167W, strain BCK2, hits give low values 0.979 | locus YFR010W, strain ubp6, hits give low values 1.02 | locus YGL078C, strain dbp3, hits give low values 0.985 | locus YGL086W, strain mad1, hits give low values 0.995 | locus YGL167C, strain pmr1, hits give low values 1.01 | locus YGL173C, strain kem1, hits give low values 1.02 | locus YGL227W, strain vid30, hits give low values 1.01 | locus YGL240W, strain doc1, hits give low values 1.03 | locus YGL248W, strain PDE1, hits give low values 0.991 | locus YGL253W, strain hxk2, hits give low values 1.01 | locus YGR135W, strain pre9, hits give low values 0.96 | locus YGR252W, strain gcn5, hits give low values 0.968 | locus YHR013C, strain ard1, hits give low values 0.999 | locus YHR027C, strain rpn1, hits give low values 1.01 | locus YHR030C, strain SLT2, hits give low values 0.984 and 1 | locus YHR079C, strain IRE1 (second series), hits give low values 0.986 | locus YHR079C, strain IRE1, hits give low values 0.98 | locus YHR094C, strain hxt1, hits give low values 0.985 | locus YHR129C, strain ARP1, hits give low values 0.988 | locus YHR142W, strain chs7, hits give low values 1.02 | locus YHR200W, strain rpn10, hits give low values 0.981 | locus YIL066C, strain RNR3, hits give low values 0.998 | locus YIL073C, strain SPO22, hits give low values 0.997 | locus YIL125W, strain kgd1, hits give low values 0.993 | locus YIR030C, strain dcg1, hits give low values 0.982 | locus YJL092W, strain hpr5, hits give low values 1.01 | locus YJL095W, strain BCK1 (second series), hits give low values 1.02 | locus YJL095W, strain BCK1, hits give low values 1 and 0.996 | locus YJL115W, strain asf1, hits give low values 1 | locus YJL129C, strain trk1, hits give low values 1.01 | locus YJL134W, strain LCB3, hits give low values 0.986 | locus YJL154C, strain vps35, hits give low values 1.01 | locus YJL164C, strain tpk1, hits give low values 1.01 | locus YJL166W, strain qcr8, hits give low values 1.02 | locus YJL168C, strain set2, hits give low values 0.989 | locus YJL187C, strain SWE1 (second series), hits give low values 0.997 | locus YJL187C, strain SWE1, hits give low values 1.01 | locus YJR043C, strain POL32, hits give low values 1 | locus YJR066W, strain TOR1, hits give low values 0.946
